{"source": "PubChem BioAssay", "key": {"[1]": {"test": "LFS_MB_P medulloblastoma growth inhibition, cell-based, chromothripsis tumors, cisplatin or BGB combos (AID 1671449);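 also: cells exposed for 96 hours; 0% = vehicle DMSO and 100% = killing by high DMSO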", "settings": "LFS_MB_P medulloblastoma cells"}, "[2]": {"test": "HDN33 neuroblastoma growth inhibition, cell-based, chromothripsis tumors, cisplatin or BGB combos (AID 1671450);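 also: cells exposed to compound for four days; 0% = vehicle DMSO and 100% = cell killing by high DMSO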", "settings": "HDN33 neuroblastoma cells, stronger effect = higher value"}, "[3]": {"test": "ICB984 medulloblastoma cell growth inhibition, synergistic combos for chromothripsis tumors, cisplatin or BGB combos (AID 1671451; call rule not given here;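 also: cells exposed for 96 hours before readout; 0% = vehicle DMSO and 100% = killing by high DMSO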)", "settings": "ICB984 medulloblastoma cells, drug combinations, stronger effect = higher value"}, "[4]": {"test": "LFS_MB_1R medulloblastoma cell growth inhibition, synergistic combos for chromothripsis tumors, cisplatin or BGB combos (AID 1671452);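 also: cells exposed for 96 hours before readout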", "settings": "LFS_MB_1R medulloblastoma cells, stronger effect = higher value"}, "[5]": {"test": "HTB85 osteosarcoma cell growth inhibition, synergistic combos for chromothripsis tumors, BGB or cisplatin IC20 combos (AID 1671453);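 also: cells exposed for 96 hours before readout; 0% = vehicle DMSO and 100% = high DMSO killing control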", "settings": "HTB85 osteosarcoma cells, drug combinations, stronger effect = higher value"}, "[6]": {"test": "CRL2098 osteosarcoma cell growth inhibition, synergistic combos for chromothripsis tumors, BGB or cisplatin IC20 combos (AID 1671454);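 also: cells exposed for 96 h before readout; 0% = vehicle DMSO and 100% = killing by high DMSO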", "settings": "CRL2098 osteosarcoma cells, drug combinations, stronger effect = higher value"}, "[7]": {"test": "HD-MB03 medulloblastoma cell growth inhibition, synergistic combos for chromothripsis tumors, BGB or cisplatin IC20 combos (AID 1671455; in the data active = inhibition above about 83%;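 also: 0% = vehicle DMSO and 100% = high DMSO as cytotoxic control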)", "settings": "HD-MB03 medulloblastoma cells, stronger effect = higher value"}, "[8]": {"test": "UWB1.289 ovarian carcinoma cell growth inhibition, synergistic combos for chromothripsis tumors, BGB or cisplatin combos (AID 1671456);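 also: cells exposed to compound for four days; 0% = vehicle DMSO and 100% = killing by high DMSO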", "settings": "UWB1.289 ovarian carcinoma cells, stronger effect = higher value"}, "[9]": {"test": "LFS_MB_2R medulloblastoma cell growth inhibition, synergistic combos for chromothripsis tumors, cisplatin combos (AID 1671457);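 also: cells exposed to compound for four days before readout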", "settings": "LFS_MB_2R medulloblastoma cells, stronger effect = higher value"}, "[10]": {"test": "MDA-MB-436 breast carcinoma cell growth inhibition, synergistic combos for chromothripsis tumors, BGB or cisplatin combos (AID 1671458; call rule not given here;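 also: cells exposed for 96 hours; 0% = vehicle DMSO and 100% = killing by high DMSO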)", "settings": "MDA-MB-436 breast carcinoma growth inhibition, drug combinations, stronger effect = higher value"}, "[11]": {"test": "UWB1.289_BRCA1 ovarian cancer growth, cell-based, BGB or cisplatin combinations (AID 1671459)", "settings": "UWB1.289 BRCA1 ovarian carcinoma, drug combinations, stronger effect = higher value"}, "[12]": {"test": "human astrocyte viability loss, single and combined drugs, cytotoxicity control for chromothriptic childhood tumor combination screen, cell-based, BGB or cisplatin IC20 combos (AID 1671460);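 also: cells exposed to compounds for 96 hours before viability readout; 0% = vehicle and 100% = killing control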", "settings": "Human astrocytes, drug combinations, stronger effect = higher value"}, "[13]": {"test": "growth inhibition of BT084 medulloblastoma cells, cell-based, ICGC_MB145, cisplatin and BGB IC40 combos (AID 1671461);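 also: cells exposed to drugs for 96 hours; 0% = vehicle DMSO and 100% = high DMSO full killing control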", "settings": "drug combinations, stronger effect = higher value"}, "[14]": {"test": "growth inhibition of RCMB18 medulloblastoma cells, cell-based, cisplatin and BGB IC40 combos (AID 1671462);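 also: cells exposed to compound for four days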", "settings": "stronger effect = higher value"}, "[15]": {"test": "growth inhibition of CRL1545 osteosarcoma cells, cell-based, cisplatin and BGB IC20 combos (AID 1671464);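 also: cells exposed to compound for 96 hours before readout; 0% = vehicle DMSO and 100% = high DMSO killing control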", "settings": "stronger effect = higher value"}, "[16]": {"settings": "measured here: combination with BGB IC40, at 0.05 µM"}, "[17]": {"settings": "measured here: with BGB IC20 combination, at 0.5 µM"}, "[18]": {"settings": "measured here: with cisplatin IC20 combination, at 0.5 µM"}, "[19]": {"settings": "measured here: combination with cisplatin, at 0.5 µM"}, "[20]": {"settings": "measured here: combination with cisplatin, at 5 µM"}}, "note": "Active and inactive are the calls of the source. Rule as the data show it, unless noted: active = inhibition above about 80%; inactive = the rest.", "data": [{"compound": "Nc1nc(NC2CC2)cc(-c2cccc(Cl)c2Cl)n1", "values": [{"measurement": "inhibition", "setting": "[1]; at 0.5 µM, stronger effect = higher value", "value": "-24.4% (inactive)"}, {"measurement": "inhibition", "setting": "[1]; measured here: combination with BGB IC20, at 0.005 µM", "value": 6.42, "unit": "%"}, {"measurement": "inhibition", "setting": "[1]; measured here: combination with BGB IC40, at 0.005 µM", "value": -13.3, "unit": "%"}, {"measurement": "inhibition", "setting": "[1]; [16]", "value": -3.68, "unit": "%"}, {"measurement": "inhibition", "setting": "[1]; measured here: combination with cisplatin, at 0.5 µM, stronger effect = higher value", "value": -27.2, "unit": "%"}, {"measurement": "inhibition", "setting": "[1]; measured here: combination with cisplatin, at 5 µM, stronger effect = higher value", "value": -1.92, "unit": "%"}, {"measurement": "inhibition", "setting": "[2]; BGB combo, at 5 µM", "value": 4.24, "unit": "%"}, {"measurement": "inhibition", "setting": "[2]; at 0.5 µM", "value": "-22.2% (inactive)"}, {"measurement": "inhibition", "setting": "[2]; cisplatin combo, at 5 µM", "value": -25.5, "unit": "%"}, {"measurement": "inhibition", "setting": "[2]; [17]", "value": -14.4, "unit": "%"}, {"measurement": "inhibition", "setting": "[2]; [18]", "value": -33.4, "unit": "%"}, {"measurement": "inhibition", "setting": "[2]; single agent, at 5 µM", "value": 1.5, "unit": "%"}, {"measurement": "inhibition", "setting": "[3]; BGB IC20 combo, at 0.005 µM", "value": -16.3, "unit": "%"}, {"measurement": "inhibition", "setting": "[3]; BGB IC40 combo, at 0.005 µM", "value": -42.9, "unit": "%"}, {"measurement": "inhibition", "setting": "[3]; BGB IC40 combo, at 0.05 µM", "value": -23.9, "unit": "%"}, {"measurement": "inhibition", "setting": "[3]; at 0.5 µM", "value": "-15.4% (inactive)"}, {"measurement": "inhibition", "setting": "[3]; cisplatin combo, at 0.05 µM", "value": -28.8, "unit": "%"}, {"measurement": "inhibition", "setting": "[3]; cisplatin combo, at 0.5 µM", "value": -25.9, "unit": "%"}, {"measurement": "inhibition", "setting": "[3]; cisplatin combo, at 5 µM", "value": -24, "unit": "%"}, {"measurement": "inhibition", "setting": "[3]; measured here: 5 uM single agent, at 5 µM", "value": -4.67, "unit": "%"}, {"measurement": "inhibition", "setting": "[4]; at 0.5 µM", "value": "-47.5% (inactive)"}, {"measurement": "inhibition", "setting": "[4]; [16]", "value": -29.4, "unit": "%"}, {"measurement": "inhibition", "setting": "[4]; [19]", "value": -115, "unit": "%"}, {"measurement": "inhibition", "setting": "[4]; [20]", "value": -60.1, "unit": "%"}, {"measurement": "inhibition", "setting": "[5]; at 0.5 µM", "value": "-20.9% (inactive)"}, {"measurement": "inhibition", "setting": "[5]; measured here: with BGB IC20, at 0.5 µM", "value": -3.53, "unit": "%"}, {"measurement": "inhibition", "setting": "[5]; measured here: with BGB IC20, at 5 µM", "value": -8.44, "unit": "%"}, {"measurement": "inhibition", "setting": "[5]; measured here: with cisplatin IC20, at 0.5 µM", "value": -38.1, "unit": "%"}, {"measurement": "inhibition", "setting": "[5]; measured here: with cisplatin IC20, at 5 µM", "value": -21.3, "unit": "%"}, {"measurement": "inhibition", "setting": "[5]; single agent, at 5 µM", "value": 3.83, "unit": "%"}, {"measurement": "inhibition", "setting": "[6]; at 0.5 µM", "value": "-50% (inactive)"}, {"measurement": "inhibition", "setting": "[6]; measured here: combination with BGB at IC20, at 0.5 µM", "value": -42.1, "unit": "%"}, {"measurement": "inhibition", "setting": "[6]; measured here: combination with cisplatin at IC20, at 0.5 µM", "value": -36.5, "unit": "%"}, {"measurement": "inhibition", "setting": "[7]; at 0.5 µM", "value": "-12.4% (inactive)"}, {"measurement": "inhibition", "setting": "[7]; measured here: combo with BGB at IC20, at 0.5 µM", "value": -17, "unit": "%"}, {"measurement": "inhibition", "setting": "[7]; measured here: combo with cisplatin at IC20, at 0.5 µM", "value": -8.02, "unit": "%"}, {"measurement": "inhibition", "setting": "[8]; at 0.5 µM", "value": "-15.7% (inactive)"}, {"measurement": "inhibition", "setting": "[8]; measured here: inhibition with BGB combination, at 0.05 µM", "value": -10.8, "unit": "%"}, {"measurement": "inhibition", "setting": "[8]; measured here: inhibition with cisplatin combination, at 0.05 µM", "value": -19.7, "unit": "%"}, {"measurement": "inhibition", "setting": "[9]; at 0.5 µM", "value": "-12.8% (inactive)"}, {"measurement": "inhibition", "setting": "[9]; [19]", "value": -18, "unit": "%"}, {"measurement": "inhibition", "setting": "[9]; [20]", "value": 18.1, "unit": "%"}, {"measurement": "inhibition", "setting": "[10]; at 0.5 µM", "value": "-5.02% (inactive)"}, {"measurement": "inhibition", "setting": "[10]; measured here: BGB combination, at 0.5 µM", "value": -1.67, "unit": "%"}, {"measurement": "inhibition", "setting": "[10]; measured here: BGB combination, at 5 µM", "value": 10.3, "unit": "%"}, {"measurement": "inhibition", "setting": "[10]; measured here: cisplatin combination, at 0.5 µM", "value": -5.74, "unit": "%"}, {"measurement": "inhibition", "setting": "[10]; measured here: cisplatin combination, at 5 µM", "value": 15.8, "unit": "%"}, {"measurement": "inhibition", "setting": "[11]; BGB combination, concentration series, at 5 µM", "value": 9.28, "unit": "%"}, {"measurement": "inhibition", "setting": "[11]; at 0.5 µM", "value": "-9.72% (inactive)"}, {"measurement": "inhibition", "setting": "[11]; cisplatin combination, concentration series, at 5 µM", "value": 10.7, "unit": "%"}, {"measurement": "inhibition", "setting": "[12]; at 0.5 µM", "value": "-2.78% (inactive)"}, {"measurement": "inhibition", "setting": "[12]; measured here: combo with BGB IC20, at 0.5 µM", "value": -4.24, "unit": "%"}, {"measurement": "inhibition", "setting": "[12]; measured here: combo with cisplatin IC20, at 0.5 µM", "value": 6.45, "unit": "%"}, {"measurement": "inhibition", "setting": "[13]; at 0.5 µM", "value": "-9.21% (inactive)"}, {"measurement": "inhibition", "setting": "[13]; cisplatin combination, at 0.5 µM", "value": -6.21, "unit": "%"}, {"measurement": "inhibition", "setting": "[13]; cisplatin combination, at 5 µM", "value": -20.8, "unit": "%"}, {"measurement": "inhibition", "setting": "[13]; measured here: BGB IC40 combination 0.05 uM, at 0.05 µM", "value": -10.7, "unit": "%"}, {"measurement": "inhibition", "setting": "[13]; single agent, at 5 µM", "value": -6.16, "unit": "%"}, {"measurement": "inhibition", "setting": "[14]; at 0.5 µM", "value": "-8.4% (inactive)"}, {"measurement": "inhibition", "setting": "[14]; cisplatin combo, at 5 µM", "value": -0.639, "unit": "%"}, {"measurement": "inhibition", "setting": "[14]; measured here: BGB IC40 combination, at 0.05 µM", "value": -3.5, "unit": "%"}, {"measurement": "inhibition", "setting": "[14]; [19]", "value": -22.4, "unit": "%"}, {"measurement": "inhibition", "setting": "[14]; single agent, at 5 µM", "value": -28.4, "unit": "%"}, {"measurement": "inhibition", "setting": "[15]; at 0.5 µM", "value": "-36.8% (inactive)"}, {"measurement": "inhibition", "setting": "[15]; [17]", "value": -16.7, "unit": "%"}, {"measurement": "inhibition", "setting": "[15]; [18]", "value": -46.8, "unit": "%"}, {"measurement": "inhibition", "setting": "[15]; single agent, at 0.05 µM", "value": -25, "unit": "%"}, {"measurement": "inhibition", "setting": "[15]; single agent, at 5 µM", "value": -32.6, "unit": "%"}]}]}
